Source: PubChem BioAssay (NCI)
This is part of a sample that, as a whole, favours compounds with a hit. Of some 83,000 tested, about 20% had one in any assay.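 Negative percent growth values reflect cell death: -40 means 40% of the cells present at the start died, and -100 means all died.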 Values without a mark were called inactive. Active and inactive are the calls of the source. The calls were made as follows: active = growth percent below 10; inactive = the rest.

Assays:
Experiment in all cases: NCI-60 one-dose screen, 48 h (100 = growth as untreated, 0 = no growth, -100 = all killed)
SK-MEL-2 melanoma = conditions: 10 µM unless noted
SN12C renal = conditions: 10 µM unless noted
UO-31 renal = conditions: 10 µM unless noted
TK-10 renal = conditions: 10 µM unless noted
ACHN renal = conditions: 10 µM unless noted
CAKI-1 renal = conditions: 10 µM unless noted
A498 renal = conditions: 10 µM unless noted
CCRF-CEM leukemia = conditions: 10 µM unless noted
MOLT-4 leukemia = conditions: 10 µM unless noted
SR leukemia = conditions: 10 µM unless noted
RPMI-8226 leukemia = conditions: 10 µM unless noted
OVCAR-8 ovarian = conditions: 10 µM unless noted
OVCAR-5 ovarian = conditions: 10 µM unless noted
OVCAR-4 ovarian = conditions: 10 µM
SK-OV-3 ovarian = conditions: 10 µM unless noted
IGROV1 ovarian = conditions: 10 µM unless noted
OVCAR-3 ovarian = conditions: 10 µM unless noted
NCI/ADR-RES ovarian = conditions: 10 µM unless noted
HS 578T breast = conditions: 10 µM unless noted

| SMILES | growth (SK-MEL-2 melanoma) | growth (SN12C renal) | growth (UO-31 renal) | growth (TK-10 renal) | growth (ACHN renal) | growth (CAKI-1 renal) | growth (A498 renal) | growth (CCRF-CEM leukemia) | growth (MOLT-4 leukemia) | growth (SR leukemia) | growth (RPMI-8226 leukemia) | growth (OVCAR-8 ovarian) | growth (OVCAR-5 ovarian) | growth (OVCAR-4 ovarian) | growth (SK-OV-3 ovarian) | growth (IGROV1 ovarian) | growth (OVCAR-3 ovarian) | growth (NCI/ADR-RES ovarian) | growth (HS 578T breast) |
| --- | --- | --- | --- | --- | --- | --- | --- | --- | --- | --- | --- | --- | --- | --- | --- | --- | --- | --- | --- |
| CN(C)CCOc1ccc(/C(=C(/CCCl)c2ccccc2)c2ccccc2)cc1 | 48.5% | 23.7% | 26.5% | 49.8% | 30.1% | 30.8% | 65.7% | -6.69% (active) | -4.84% (active) | -17% (active) | -11.4% (active) | 26.7% | 47% | 32.9% | 33.6% | 30.5% | 12.9% | 14.1% | – |
| CCc1ccc(C2=C/C(=C/c3ccccc3)C(=O)N2CCc2ccc(S(N)(=O)=O)cc2)cc1 | 104% | 101% | 68.4% | 122% | 99% | 67.8% | 88.7% | 106% | 97% | 96.9% | 110% | 100% | 109% | – | – | 91.4% | 109% | 104% | 97.5% |
| COc1ccc(-c2cc(-c3ccc(OC)c(OC)c3)nc(SCCCCCC(=O)NO)n2)cc1 | 52.5% | 77% | 68.6% | 44.9% | 81.3% | 53.7% | – | 22.7% | 14% | -1.05% (active) | 29.4% | 37.7% | 52.4% | 76.8% | 46.6% | 61.6% | 64.8% | 101% | 44.7% |
| C=CC1=C(C)C2=NC1=CC1=NC(=CC3=C(C)C4=C(O)C(C(=O)O)C(=C5NC(=C2)C(C)C5CCC(=O)O)C4=N3)C(CC)=C1C (stereo not given) | 129% | 101% | 73.6% | 106% | 98.7% | 101% | 106% | 96.3% | 96.9% | 95.5% | 102% | 107% | 114% | 103% | 119% | 106% | 107% | 114% | 105% |
| COc1ccc2c3ccnc(C(F)(F)F)c3n(CCCCN)c2c1 | 55.3% | 51.6% | 13.4% | 61.3% | 26.8% | 29.6% | 17% | 72.7% | 51% | 26.9% | 31.3% | 46.1% | 54.8% | 74.6% | 53.3% | – | 47.3% | 64.9% | 44.9% |
| O=C1CC(c2ccc3c(c2)OCO3)Nc2ccccc21 (stereo not given) | 40.1% | 34.4% | 43.9% | 40.1% | 46.9% | 33.9% | -11.2% (active) | 10.8% | 62.7% | 19% | 15.4% | 22.3% | 54.3% | 51.7% | – | 53.5% | -19.5% (active) | 1.78% (active) | 20.2% |
| O=C(CSc1nc2ccc([N+](=O)[O-])cc2[nH]1)Nc1ccc(F)c(Cl)c1 | -7.66% (active) | 3.12% (active) | 3.59% (active) | 25.1% | 16.9% | 9.26% (active) | -13.1% (active) | 19% | 5.63% (active) | 5.97% (active) | -22.3% (active) | 15.5% | 50.9% | 2.64% (active) | 21.4% | 36.1% | 16.5% | 22.4% | 20.3% |
| CCN(CC)CCSC(=O)C(O)(c1ccccc1)C1CCCC1 (stereo not given) | 106% | 99.8% | 78.1% | 120% | 105% | 92% | 95.7% | 118% | 91.3% | 96.7% | 109% | 97.8% | 94.6% | 119% | 113% | – | 121% | 84.5% | 110% |
| CCCCC(CCCCCC(CCCC)C1NC(C)Cc2cc(OC)c(OC)cc21)C1NC(C)Cc2cc(OC)c(OC)cc21 (stereo not given) | -81.9% (active) | -21.3% (active) | -83.5% (active) | -94.5% (active) | -100% (active) | -63.9% (active) | -12.3% (active) | – | -63% (active) | -79.2% (active) | -48.3% (active) | -74.3% (active) | -96.4% (active) | -90.1% (active) | -87.3% (active) | -34.8% (active) | -94.2% (active) | -88.3% (active) | -38.6% (active) |
| C=C(C)C1CCC2(C(=O)O)CCC3(C)C(CCC4C5(C)CCC(OC(=O)NCc6ccccc6)C(C)(C)C5CCC43C)C12 (stereo not given) | 54.6% | 42.3% | 40.3% | 59.2% | 30.3% | 16.1% | 56.3% | – | 29.4% | 41.7% | 8.22% (active) | 45.5% | 75.6% | 30.7% | 68.9% | – | 19% | 44.8% | 84.7% |
| COc1cc2c(c(OC)c1)C1c3cc(OC)ccc3NC(=O)N1CC2 (stereo not given) | 45.5% | 88.5% | 78.5% | 82.5% | 100% | 77.8% | 74.7% | 88.2% | 72.9% | 24% | 81.9% | 95.1% | 93.7% | – | 93.1% | 80.2% | 81.9% | 51.5% | 90.2% |
| COC(=O)[C@@H](NC(=O)NC(=O)NC(=O)CI)C(C)C | 87.4% | 90.1% | -15.4% (active) | 89.8% | 79.8% | -61.6% (active) | 87.9% | -32.9% (active) | 10.6% | -46.6% (active) | 74.5% | 90.9% | 90.9% | 72.7% | 80.9% | 101% | 7.92% (active) | 101% | 86.8% |
| CCOc1ccc2sc(NS(=O)(=O)c3ccc(N)cc3)nc2c1 | 109% | 98.2% | 91.2% | 124% | 108% | – | 115% | 99.1% | 104% | 95.4% | 96.5% | 105% | 109% | 105% | 101% | 95.8% | 115% | 113% | 106% |
